# Hits are enriched below; roughly 2.5% of the tested compounds scored in any of these assays.
# aSyn yeast inh = rescues yeast growth from alpha-synuclein toxicity; Yeast expressing alpha-synuclein, growth rescue, BacTiter-Glo, 24 h; Potency, µM (top dose mostly 46.1 µM), inactives show at the top dose growth rescue (activation), usual class: activators; 0.14% of 370,000 active; note: potency is the fitted concentration of half-maximal effect; % of control where 0% means no effect; nearly all actives have a fitted effect of over 65% in size
#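 Galactose-induced alpha-syn yeast (OD600=0.02, raffinose-pregrown) + pinned cpd, 24 hr, 30 deg C; growth by BacTiter-Glo luminescence. Growth restoration scores as activation.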
# CCT modulator = modulators of cytosolic chaperonin (CCT/TRiC) activity | purified chaperonin ATPase assay, HTRF ADP detection, 30 min | activity change, % (test concentration not listed), hits read low | 0.3% of 360,000 active; in the data active = activity change below about -30%; note: % is set by controls: 0 for no effect and ±100 for the full control effect
#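 We incubate TRiC, 40 or 20 nM final, with library compounds at 76 uM and 10 uM ATP for 30 min at 37 °C. ADP formed is detected with Transcreener HTRF reagents after 30 min at room temperature.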
# Akt phos inh = Akt phosphorylation inhibition. Neuro2A IGF-stimulated pAkt S473 HTRF, 20 min; active compounds read low. 0.32% of 360,000 active. activity change, % for hits at 50 µM. AID 651550; in the data active = activity change below about -80%; inconclusive = mostly about -51% to -80%; note: % is set by controls: 0 for no effect and ±100 for the full control effect
#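 Neuro2A cells (4,500/well, DMEM with 0.5% FBS) were treated with compound at a single 50 µM final concentration, stimulated with 6 nM IGF for 20 min at 37 °C, and lysed. Phospho-Akt Ser473 was read by HTRF as 665/615 ratio ×10^4.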
# Anesthetic bind = candidate novel general anesthetic via apoferritin binding. P02791. Potency, µM (titrated, usually from 77.5 µM), for inactives: top-dose activity change, negative = displacement, hits mostly inhibitors. AID 485281. apoferritin/1-aminoanthracene competitive binding, fluorescence. 0.074% of 350,000 active; note: potency is the fitted concentration of half-maximal effect; % is set by controls: 0 for no effect and ±100 for the full control effect; nearly all actives have a fitted effect of over 20% in size
# Target sequence (P02791 2-175 limits assumed): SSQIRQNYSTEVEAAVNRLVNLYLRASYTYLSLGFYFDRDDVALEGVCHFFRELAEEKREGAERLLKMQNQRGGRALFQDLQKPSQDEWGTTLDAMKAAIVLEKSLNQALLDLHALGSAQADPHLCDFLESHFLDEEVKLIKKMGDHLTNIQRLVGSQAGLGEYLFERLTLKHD
#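 In PBS, apoferritin at 10 uM is loaded with 1-AMA from a 50% saturated solution. After 10 min of compound exposure at ambient temperature, reduced 535 nm fluorescence indicates probe displacement.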
# Mito fusion yeast = blocks mitochondrial division or promotes mitochondrial fusion | S. cerevisiae fusion-defective mutant growth rescue, CellTiterGlo 48 h | Potency, µM (top dose mostly 46.1 µM), inactives show at the highest dose growth rescue (activation), most hits filed as activators | 0.23% of 320,000 active | AID 485298; note: potency is the fitted concentration of half-maximal effect; % of control where 0% means no effect; nearly all actives have a fitted effect of over 45% in size
#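 Read-out: ATP-based luminescence (CellTiterGlo, 10 min ambient) reporting growth of fusion-defective ts yeast after 48 hours at 37C on glycerol/ethanol YPEG medium in the presence of compound.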
# TDP-43 yeast inh = inhibitors of TDP-43 toxicity in yeast. 1.8% of 410,000 active. Potency, µM (top dose mostly 46.1 µM), inactives show at the highest dose growth rescue (activation), usual class: activators. AID 652104. TDP-43 expressing yeast growth rescue, BacTiter-Glo, 24 h; note: potency is the fitted concentration of half-maximal effect; % of control where 0% means no effect; nearly all actives have a fitted effect of over 50% in size
#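 Cell-based yeast growth screen: TDP-43 expression induced in galactose, inoculum OD600=0.02 after raffinose pregrowth to mid-log. Read-out BacTiter-Glo luminescence at 24 hr, 30 deg C; inhibition of toxicity seen as signal increase.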
# Active calls of the source: *; i = inactive; u = inconclusive; x = no result given; [ ] = dose if it differs, or a comment. Unless noted, calls come from the whole dose curve; as a rule, active = well fitted curve in the direction sought with a large enough effect; inconclusive = small, poorly fitted or top-dose-only effect, or another doubt; inactive = no such curve, though single readings can be large; an effect the other way counts as inactive or inconclusive.
SMILES,aSyn yeast inh,CCT modulator,Akt phos inh,Anesthetic bind,Mito fusion yeast,TDP-43 yeast inh
COc1cccc(CNC(=O)c2cc(-c3cccc(OC)c3)n[nH]2)c1,x,x,x,u,x,20µM*
O=C(NCc1ccc(C(F)(F)F)cc1)c1cccc2c(-c3cccnc3)coc12,12.4%,1.4,i,x,x,12.6µM*
Cc1nn(CC(=O)NC2CCCCC2)c(=O)c2cc3cc(F)ccc3n12,x,x,x,5.5%,x,0.0%
O=C(CBr)c1ccc(Oc2ccc(C(=O)C[n+]3cccc(Br)c3)cc2)cc1,4.8%,x,x,x,x,x
O=C(O)c1cccc(-c2csc(C(O)c3ccc(F)cc3)n2)c1 (stereo not drawn),0.9%,-0.3,i,x,x,10.6%
C=C(C)C(=O)Nc1cccc(C2=NOC3(C2)C[C@H](C(N)=O)N(C(=O)/C=C/C)C3)c1 (stereo partly drawn),-0.5%,-49.6*,i,-4.3%,-10.6%,-8.0%
Cc1cc(C)c(C#N)c(Nc2cccc(C)c2C)n1,-0.6%,-43.7*,i,0.2%,-0.8%,18.9%
O=C(COc1ccc([N+](=O)[O-])cc1)N1CCC(c2nc3ccccc3s2)CC1,x,x,x,-13.0%,x,0.0%
O=C1CSC(c2ccc(F)cc2)N1c1nc2ccccc2s1 (stereo not drawn),1.5%,-1.3,i,-4.0%,12.6µM*,-16.2%
Cc1ccc(C2CC(=O)N(Cc3ccccc3F)c3c2c(C)nn3-c2nc(C)cc(C)n2)cc1 (stereo not drawn),x,x,x,-10.3%,x,23.1%[9.22 µM]
COC(=O)Cc1ccc(NC(=O)c2ccc(Br)o2)cc1,-12.4%,-2.4,i,-10.2%,0.4%,-5.1%
N#Cc1ccncc1Sc1ccc(Cl)cc1,22.1%,-1.5,i,0.0%,15.1%,17.8µM*
CSc1ncnc2c1cnn2-c1ccc(C)cc1C,-7.8%,-3.4,i,-19.9%,-3.7%,17.8µM*
COc1cccc(NS(=O)(=O)c2ccc3[nH]cc(C(=O)NC(C)c4ccccc4)c(=O)c3c2)c1 (stereo not drawn),0.2%,x,x,-20.4%,x,-22.9%
Clc1ccc(-c2cc3ccccc3nc2N2CCCC2)cc1,-9.7%,0.7,i,5.8%,27.1%,-9.9%
O=c1ncccn1[C@@H]1O[C@H](CO)C(O)[C@@H]1O (stereo partly drawn),x,x,x,5.5%,x,x
COCCNc1ncnc2c1c(-c1ccccc1)cn2-c1cccc(Cl)c1,x,x,x,1.3%,6.3%,35.5µM*
CCCCN(C)c1nnc(NC(=O)Nc2cccc(C(C)=O)c2)s1,x,x,x,u,x,6.8%[9.22 µM]
COc1cccc(CNC(=O)Cn2c(=O)n3nc(-c4cccc(C)c4)nc3c3ccccc32)c1,x,x,x,-10.5%,x,10.6%
CC(OC(=O)CCc1c[nH]c2ccccc12)C(=O)c1ccccc1 (stereo not drawn),6.1%,-5.4,i,u,8.0%,35.5µM*
Nc1ccc(N2CCN(c3cccc(Cl)c3)CC2)cc1,1.8%,0.2,i,-3.9%,3.98µM*,u
CCO[C@H]1OC(C(N)=O)=C[C@@H](c2ccc(Br)cc2)[C@@H]1CCCO,2.5%,-1.5,i,0.3%,1.5%,23.4%
c1ccc(-c2nnsc2-c2ccccc2)cc1,2.9%,-1.4,i,-2.3%,-11.4%,u
C(=C\c1nc2ccccc2o1)/c1ccc2c(c1)OCO2,-16.3%,x,x,x,x,x
c1ccc(-c2csc3ncnc(N4CCc5ccccc5C4)c23)cc1,-0.5%,-3.8,i,1.5%,u,11.2µM*
SMILES,aSyn yeast inh,CCT modulator,Akt phos inh,Anesthetic bind,Mito fusion yeast,TDP-43 yeast inh
O=C(c1ccc(Sc2cccc(Cl)c2)c([N+](=O)[O-])c1)N1CCN(c2ccccn2)CC1,u,-5.5,i,-12.1%,u,22.4µM*
Nc1nonc1-c1noc(-c2ccccc2Br)n1,1.3%,-1.2,i,5.1%,3.8%,12.6µM*
CCN1C(=O)[C@@H]2[C@@H](c3ccc(-c4ccccc4)cc3)N3CCC[C@@]3(C(=O)OC)[C@@H]2C1=O,10.5%,-1.2,i,x,x,18.6%
COc1ccccc1CCNC(=O)c1cccn1-c1nnc(N2CCCC2)s1,x,x,x,-12.5%,x,-4.6%
O=C(Nc1nc2ccccc2s1)C1CCCO1 (stereo not drawn),7.3%,0.2,i,-13.9%,8.3%,0.0%
COc1ccc2cc3cc(C(=O)N(C)C4CCCCC4)oc3nc2c1,12.8%,-3.2,i,-11.0%,-10.2%,17.8µM*
COc1ccc(N2CCN(c3ncnc4scc(-c5ccc(C)cc5)c34)CC2)cc1,-0.6%,-2.3,i,-10.6%,-7.8%,u
Cc1ccc(C2CC2C(=O)NNC(=S)Nc2cccc(Cl)c2)cc1 (stereo not drawn),-1.8%,0.3,i,-23.0%,10.0%,14.1µM*
CC(C)=CCC/C(C)=C/CO/N=C1/C[C@@H](O)[C@@H](O)[C@@H]2[C@@H]3C(=O)N(C4CCCCC4)C(=O)[C@H]3CC[C@@H]12,x,x,x,-6.7%[15.3 µM],x,x
CCCNC(=O)OC[C@@H]1O[C@H](CCO/N=C2\c3cc(OC)ccc3O[C@H](c3cccc(OC)c3)[C@H]2O)C=C[C@@H]1Oc1ccc(OC)cc1,x,x,x,5.1%[15.3 µM],x,x
Cc1cc(SCc2cc(=O)n3ccsc3n2)nc2ccccc12,1.0%,-0.5,i,-1.0%,-0.7%,11.2µM*
COc1ccc(-n2ncc3c(N4CCC(C)CC4)ncnc32)cc1,-8.2%,-7.8,i,-6.6%,0.3%,14.1µM*
COc1ccc(C2C3=C(NCCN=C3c3ccccc3)C(=O)N2c2ccccc2)c(OC)c1 (stereo not drawn),0.6%,-59.6*,i,-18.9%,-5.4%,-11.4%[9.22 µM]
O=C(CSCc1ccc(F)cc1)N1CCN(c2ccc(Cl)cc2)CC1,x,x,x,-14.2%,x,17.8µM*
CCOc1ccc(CNC(=O)c2c(C)nn(-c3ccc(F)cc3)c2-n2cccc2)cc1,-3.8%,x,x,33.5%,x,14.1µM*
[O][C@H]1[C@@H](O)[C@@H](CO)O[C@@H](O[C@@H]2[C@@H]3OC[C@H]2O[C@H](O[C@@H]2[C@@H](O)[C@H](C[C@@H]4[C@@H]5OC[C@H]4O[CH][C@@H]5O)O[C@H](CO)[C@@H]2OS(=O)(=O)O)[C@@H]3OS(=O)(=O)O)[C@@H]1O,x,x,x,2.6%,x,x
COc1ccc(-c2nc(C)c(CCNS(=O)(=O)c3cc(Cl)ccc3Cl)s2)cc1,u,x,x,9.0%,x,25.1µM*
N[C@@H](CCS(=O)O)C(=O)O,x,x,x,-3.1%,x,x
CCOc1ccccc1N1CCN(C(=O)c2cc3ccccc3cc2OC)CC1,6.9%,-1.6,i,x,5.9%,14.1µM*
CO/N=C/c1ccc(Sc2ccccc2N)c([N+](=O)[O-])c1,6.6%,-0.4,i,u,11.7%,20µM*
CC(C)C(c1nnnn1C1CCCC1)N1CCCc2ccccc21 (stereo not drawn),2.7%,-0.7,i,-1.3%,9.4%,15.8µM*
COc1ccc(/C(C#N)=C/c2cccnc2)cc1,x,x,x,-5.9%,-7.2%,x
Cc1ccc(-c2nnn(C(C)C(=O)N3c4ccccc4CCc4ccccc43)n2)cc1 (stereo not drawn),-2.4%,0.9,i,4.3%,14.1µM*,1.2%
O=C(CCCCn1c(=O)c2ccccc2n(CC(=O)Nc2ccccc2)c1=O)NCc1ccccc1Cl,x,x,x,-8.5%,x,6.4%
CCOc1cccc(C2C=C(c3ccc4c(c3)OCO4)NC(c3cccc(Br)c3)N2)c1O (stereo not drawn),1.5%,x,x,x,x,x
Cc1cc(NCc2ccccc2)nc(N2CCOCC2)n1,-1.0%,-3.5,-113.2%*,-9.9%,-1.9%,18.8%
CN(CC(=O)Nc1ccc(Cl)c(C(F)(F)F)c1)C(=O)c1ccccc1SCC(=O)N1CCCC1,3.9%,-1.3,i,x,x,u
CCn1c(O)c(C=Nc2ccccc2)sc1=S,-3.6%,0.3,i,-10.6%,-4.8%,3.7%

# Screens (PubChem)
